High-throughput results as filed in PubChem.
RGS4-Gao reg: modulates binding of RGS4 to human Galphao; P09471; Multiplexed bead flow cytometry; actives lie on both sides; binding response (% of control), % at 10 µM; 0.33% of 220,000 active; AID 1415; in the data active = binding response below about 49% or above about 150%; inactive = in between;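 note: fluorescent Galphao activated with aluminum fluoride binding bead-coupled RGS4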
RGS8-Gao reg: modulates binding of RGS8 to human Galphao; P09471; multiplexed bead flow cytometry; actives lie on both sides; response (percent of control binding), % at 10 µM; 0.34% of 220,000 active; in the data active = response below about 60% or above about 140%; inactive = in between;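 note: Galphao activated as the GDP aluminium fluoride complex binding bead-coupled RGS8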
GSH bead fluor: compound fluoresces at 488/530 nm on GSH beads; GSH beads flow cytometry, compound fluorescence 488/530 nm; stronger effect = higher value; fluorescence (KMESF) at 10 µM; 0.25% of 190,000 active; in the data active = fluorescence above about 89;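 note: glutathione beads carrying GST-tagged Bcl family fusion proteins plus one bare bead set; values are compound well signal with DMSO vehicle wells as background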
RGS7-Gao: modulates binding of RGS7 to human Galphao; Multiplexed bead flow cytometry; actives lie on both sides; binding response (% of control), % at 10 µM; 0.35% of 220,000 active; AID 1439; in the data active = binding response below about 49% or above about 150%; inconclusive = no clear call, values can overlap the other calls; inactive = in between;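 note: fluorescent Galphao held in activated GDP-AlF4 state binding bead-coupled RGS7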
Avidin bead fluor: compound fluoresces at 488/530 nm on avidin beads; compound fluorescence 488/530 nm, flow cytometry; stronger effect = higher value; fluorescence (KMESF) at 10 µM; 0.38% of 220,000 active; AID 1775; in the data active = fluorescence above about 47
RGS16-Gao HTS: modulates binding between human RGS16 and Galphao; 0.38% of 220,000 active; bead-based flow cytometry RGS16-Galphao binding, fluorescence; actives lie on both sides; AID 1441; binding response (% of control), % at 10 µM; O15492+P09471;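 note: Galphao activated by GDP with aluminum fluoride before binding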
Target sequence (O15492 whole entry, looked up): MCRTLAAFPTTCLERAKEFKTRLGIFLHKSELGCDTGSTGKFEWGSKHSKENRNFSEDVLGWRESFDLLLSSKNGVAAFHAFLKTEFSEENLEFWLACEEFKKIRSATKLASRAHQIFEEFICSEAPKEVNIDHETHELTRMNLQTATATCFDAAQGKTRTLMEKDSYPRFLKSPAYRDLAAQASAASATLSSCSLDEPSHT
Target sequence (P09471 whole entry, looked up): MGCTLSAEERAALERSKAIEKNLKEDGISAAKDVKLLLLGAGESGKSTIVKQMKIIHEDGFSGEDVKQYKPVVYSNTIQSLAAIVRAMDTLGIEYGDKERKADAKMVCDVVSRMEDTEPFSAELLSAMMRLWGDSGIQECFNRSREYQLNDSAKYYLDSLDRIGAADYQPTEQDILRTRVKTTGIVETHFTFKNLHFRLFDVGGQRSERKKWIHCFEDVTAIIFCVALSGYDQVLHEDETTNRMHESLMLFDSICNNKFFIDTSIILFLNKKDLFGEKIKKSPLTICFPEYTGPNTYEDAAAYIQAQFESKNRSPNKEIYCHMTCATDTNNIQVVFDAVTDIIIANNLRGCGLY
RGS4-Gao HTS: RGS4-Galphao interaction regulator (human). 99% of 1,600 active. RGS4–Galpha-o binding response, % at 10 µM. shares compounds with RGS16-Gao HTS. multiplexed bead flow cytometry, RGS–Galpha-o binding;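 note: fluorescently labeled Galpha-o bound to GDP with aluminium fluoride binding biotinylated RGS beads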
Biotin-avidin: counter-screen: compounds disrupting biotin binding to avidin beads; shares compounds with RGS16-Gao HTS; streptavidin beads, fluorescein-biotin binding, flow cytometry; inhibition, % at 10 µM; 1,700 tested, under 10 active; AID 1783;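 active = inhibition above 50%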;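 note: median green fluorescence of gated singlet beads compared with DMSO control wells; 0% = DMSO wells and 100% = complete loss of bead fluorescence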
RGS8-Gao single: confirmation of regulators of human RGS8-Galphao interaction; shares compounds with RGS16-Gao HTS; bead-based flow cytometry RGS8-Galphao binding, fluorescence; actives lie on both sides; binding response (% of control), % at 10 µM; 3% of 1,700 active; AID 1836; in the data active = binding response below about 72% or above about 130%; inactive = in between;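 note: Galphao activated as GDP AlF4 complex before binding bead RGS8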
RGS7-Gao confirm: confirmation of regulators of human RGS7-Galphao interaction; bead-based flow cytometry RGS7-Galphao binding; actives lie on both sides; response (percent of control binding), % at 10 µM; 7.8% of 1,700 active; shares compounds with RGS16-Gao HTS; AID 1837; in the data active = response below about 75% or above about 130%; inactive = in between;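 note: fluorescent Galphao activated with GDP and aluminum fluoride binding bead-coupled RGS7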
RGS16-Gao conf: RGS16-Galphao interaction regulation, single point confirmation. bead-based flow cytometry, RGS16-Galphao binding; actives lie on both sides. shares compounds with RGS16-Gao HTS. 4% of 1,700 active. response (% of control binding), % at 10 µM; in the data active = response below about 74% or above about 130%; inactive = in between;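 note: Galphao activated as the GDP aluminium fluoride complex binding bead-coupled RGS16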
RGS4-Gao single: confirmation of regulators of human RGS4-Galphao interaction; binding response (% of control), % at 10 µM; AID 1840; 4% of 1,700 active; shares compounds with RGS16-Gao HTS; RGS4-Galphao binding, multiplexed bead flow cytometry; actives lie on both sides; in the data active = binding response below about 74% or above about 130%; inactive = in between
RGS19-Gao single: confirmation of regulators of human RGS19-Galphao interaction. 5% of 1,700 active. bead-based flow cytometry RGS19-Galphao binding; actives lie on both sides. response (percent of control binding), % at 10 µM. AID 1841. shares compounds with RGS16-Gao HTS; in the data active = response below about 50% or above about 160%; inactive = in between;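 note: 100% = no compound control and 0% = blank background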
Starred values were filed as active, the others as inactive; [ ] = remark or other dose. Sampled rows, rich in hits. Any-hit rate of the full collection: about 1.2%. Unless noted, the rule behind the calls is not given here.

Screening COc1ccc(Cn2nnnc2C(c2ccc(N(C)C)cc2)N2CCC(C(N)=O)CC2)cc1 (stereo not drawn) returned RGS4-Gao reg 102, RGS8-Gao reg 100, GSH bead fluor 18, RGS7-Gao 102, Avidin bead fluor 10 and RGS16-Gao HTS 103.
For CN(C)CCCN(C(=O)c1ccco1)c1nc2ccc(F)cc2s1 the results were RGS4-Gao reg 103, RGS8-Gao reg 104, GSH bead fluor 15, RGS7-Gao inconclusive, Avidin bead fluor 12 and RGS16-Gao HTS 102.
Cc1oc(-c2ccc(Cl)cc2)nc1CSCC(=O)NCCCN1CCOCC1 was read as RGS4-Gao reg 187*[activator], RGS8-Gao reg 112, GSH bead fluor 5, RGS7-Gao 164*[activator], Avidin bead fluor 18, RGS16-Gao HTS 228*[activator], Biotin-avidin 0, RGS8-Gao single 102, RGS7-Gao confirm 101, RGS16-Gao conf 105, RGS4-Gao single 102 and RGS19-Gao single 105.
`CCc1nc(SCC(=O)c2ccccc2)c2ccccc2n1` gave RGS4-Gao reg 100, RGS8-Gao reg 102, GSH bead fluor 12, RGS7-Gao 100, Avidin bead fluor 9 and RGS16-Gao HTS 100.
`COc1cccc(NC(=O)CSc2nnc(CN3CCOCC3)n2C)c1` gave RGS4-Gao reg 31*, RGS8-Gao reg 17*, GSH bead fluor 19, RGS7-Gao 22*, Avidin bead fluor -1, RGS16-Gao HTS 6.3*, Biotin-avidin 1, RGS8-Gao single 103, RGS7-Gao confirm 102, RGS16-Gao conf 103, RGS4-Gao single 102 and RGS19-Gao single 100.
`CC(=O)NC1C2CN3CCN(C2)CC1(Cc1ccccc1)C3` (stereo not drawn) gave RGS4-Gao reg 98, RGS8-Gao reg 102, GSH bead fluor 22, RGS7-Gao 100, Avidin bead fluor 11 and RGS16-Gao HTS 101.
Screening Oc1ccc2n[nH]nc2c1 returned RGS4-Gao reg 96, RGS8-Gao reg 99, GSH bead fluor 21, RGS7-Gao 98, Avidin bead fluor 14 and RGS16-Gao HTS 99.
`O=C(CCC(=O)NNC(=O)COc1ccccc1)NCc1ccccc1` gave RGS4-Gao reg 96, RGS8-Gao reg 99, GSH bead fluor 8, RGS7-Gao 95, Avidin bead fluor 29 and RGS16-Gao HTS 101.
